Akt phos inh = HTS Assay for Inhibitors of Akt Phophorylation: Primary Screen. 0.32% of 360,000 active. Neuro2A IGF-stimulated pAkt S473 HTRF, 20 min; stronger effect = lower value. activity change, % for hits at 50 µM; in the data active = activity change below about -80%; inconclusive = mostly about -51% to -80%; also: % is scaled to controls: 0 for no effect and ±100 for the full control effect
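Neuro2A cells in DMEM with 0.5% FBS, overnight at 37 deg C, given compound at single 50 µM final, then IGF (6 nM final) for 20 min at 37 deg C. Lysed; phospho-Akt Ser473 by HTRF after 24 h, 665/615 ratio.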
CCT modulator = High-Throughput Screening for Modulators of Cytosolic Chaperonin Activity; purified chaperonin ATPase assay, HTRF ADP detection, 30 min; AID 651819, 2012; 0.3% of 360,000 active; activity change, % (no concentration beside the values), hits read low; in the data active = activity change below about -30%; also: % is scaled to controls: 0 for no effect and ±100 for the full control effect
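TRiC at 40 or 20 nM final (batch-dependent) in 30 mM Tris pH 7.4, 100 mM KCl, 5 mM MgCl2, 1 mM DTT, with compound at single 76 uM and 10 uM ATP, 30 min at 37 deg C. ADP detected by HTRF Transcreener, 665/615 ratio.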
Mito fusion act = qHTS Assay for Small Molecule Inhibitors of Mitochondrial Division or Activators of Mitochondrial Fusion. S. cerevisiae fusion-defective mutant growth rescue, CellTiterGlo 48 h. Potency, µM (doses to about 46.1 µM), for inactives: at the top dose growth rescue (activation), actives largely listed as activators. 0.23% of 320,000 active; also: potency is read from the fitted curve at half-maximal effect; % of control where 0% means no effect; nearly all actives have a fitted effect of over 45% in size
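Growth-rescue viability read-out: after 48 h at the non-permissive 37C in glycerol/ethanol YPEG, yeast mitochondrial fusion mutants are measured by CellTiterGlo luminescence; compounds (23 nl pinned per well) restoring growth score as division inhibitors or fusion activators.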
aSyn rescue = qHTS of alpha-syn Inhibitors. 0.14% of 370,000 active. Yeast expressing alpha-synuclein, growth rescue, BacTiter-Glo, 24 h. Potency, µM (series often up to 46.1 µM), for the others: at the top dose growth rescue (activation), hits mostly activators. AID 652106, 2013; also: potency is read from the fitted curve at half-maximal effect; % of control where 0% means no effect; nearly all actives have a fitted effect of over 65% in size
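Galactose-induced alpha-syn yeast (OD600=0.02, raffinose-pregrown) + pinned cpd, 24 hr, 30 deg C; growth by BacTiter-Glo luminescence. Growth restoration scores as activation.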
TDP-43 yeast inh = qHTS of TDP-43 Inhibitors; AID 652104, 2013; TDP-43 expressing yeast growth rescue, BacTiter-Glo, 24 h; Potency, µM (series often up to 46.1 µM), for inactives: at the highest dose growth rescue (activation), actives largely listed as activators; 1.8% of 410,000 active; also: potency is read from the fitted curve at half-maximal effect; % of control where 0% means no effect; nearly all actives have a fitted effect of over 50% in size
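Yeast expressing TDP-43 (pregrown in raffinose, seeded at OD600=0.02 in galactose medium) exposed to compounds 24 hr at 30 deg C. Growth read by BacTiter-Glo luminescence; rescue of toxicity appears as increased signal.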
Apoferritin bind = qHTS Assay for Identification of Novel General Anesthetics. 0.074% of 350,000 active. apoferritin/1-aminoanthracene competitive binding, fluorescence. Potency, µM (highest dose often 77.5 µM), without a hit: top-dose activity change, negative = displacement, actives largely listed as inhibitors. Ferritin light chain (Equus caballus), P02791; also: potency is read from the fitted curve at half-maximal effect; % is scaled to controls: 0 for no effect and ±100 for the full control effect; nearly all actives have a fitted effect of over 20% in size
Target sequence (P02791 2-175 limits assumed): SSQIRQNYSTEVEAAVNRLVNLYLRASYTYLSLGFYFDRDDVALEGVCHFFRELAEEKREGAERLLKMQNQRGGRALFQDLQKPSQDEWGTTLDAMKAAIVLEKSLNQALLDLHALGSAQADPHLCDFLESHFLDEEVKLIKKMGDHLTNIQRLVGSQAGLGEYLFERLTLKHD
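Steps: apoferritin (10 uM) was premixed with half-saturated 1-AMA in PBS, compounds were pin-transferred, plates stood 10 min at room temperature, fluorescence was read at 380/535 nm, and curves were fitted with a Hill equation.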
* marks the source's active call; other numbers are inactive results; i = inactive; ? = inconclusive; . = no result shown; [ ] = remark or other dose. The list is not random: actives were taken first. Their share in the collection is about 2.5%. Unless noted, calls follow the shape of the dose curve; as a rule, active = well fitted curve in the direction sought with a large enough effect; inconclusive = small, poorly fitted or top-dose-only effect, or another doubt; inactive = no such curve, though single readings can be large; an effect the other way counts as inactive or inconclusive.

SMILES	Akt phos inh	CCT modulator	Mito fusion act	aSyn rescue	TDP-43 yeast inh	Apoferritin bind
O=C(CNC(=O)c1ccccc1)NCC(=O)OCC(=O)c1ccc2ccccc2c1	.	.	.	6.0%	.	.
O=C(O)CNC(=O)[C@@H](CS)Cc1ccccc1	.	.	.	.	.	-4.6%[29.3 µM]
COC(=O)C1=C(C)N(Cc2ccccc2)[C@]23O[C@](C(=O)OC)(C(=O)N2C1c1ccccc1)C(c1ccccc1)C3C(=O)c1ccccc1 (stereo partly drawn)	.	.	.	.	.	-20.9%[15.3 µM]
COc1cnn(-c2ccc(F)cc2)c(=O)c1Br	i	-65.7*	1.7%	-4.3%	11.9%	-1.1%
O=C(NCc1ccc2c(c1)OCO2)c1ccc(CSCc2ccc(Cl)cc2)o1	i	-1.0	17.8µM*	18.8%	?	-3.4%
Cc1ccc(-c2ccc(CN3C(C)C(=O)N(Cc4cn(CCC5OCCO5)nn4)CCS3(=O)=O)cc2)cc1 (stereo not drawn)	i	2.2	.	5.0%	25.2%	.
CC[C@@H]1C(c2cccc(C)c2)=NN(c2ccc(Br)cc2)[C@H]1C(=O)N1CCOC1=O	.	.	.	.	.	540.7%
CSCC[C@H](NC(=O)[C@H](CC(C)C)NC(=O)CNC(=O)[C@@H]1CCCN1C(=O)[C@H](Cc1ccccc1)NC(=O)[C@H](Cc1ccccc1)NC(=O)[C@H](CC(=O)O)NC(=O)[C@H](Cc1cnc[nH]1)NC(=O)[C@H](CCSC)NC(=O)[C@@H](N)CC(=O)O)C(N)=O	.	.	.	.	.	-2.4%
CCOC(=O)c1cc(-c2ccc(F)cc2)n(CC(=O)NC(C)CC)c1C (stereo not drawn)	i	-0.9	3.7%	1.0%	21.8%	-1.6%
CC(C)(C)c1cc2nc(NCc3cccc(Cl)c3)ccn2n1	i	-0.6	.	?	25.1µM*	.
CS(=O)(=O)N1CCN(c2ccccc2NC(=O)Cc2ccc(Cl)cc2)CC1	i	-32.3*	4.6%	16.0%	-2.2%	-6.1%
COc1cc(OC)c(OC)cc1/C=C/c1nc2ccccc2o1	.	.	.	-17.4%	.	.
COC(=O)CN1C(=O)C2(OCCCO2)c2cc(Br)ccc21	i	0.4	-5.2%	-7.5%	-19.8%	-5.1%
O=C(/C=N/O)Nc1ccc2sc3ccccc3c2c1	i	-1.6	15.1%	0.5%	7.94µM*	-15.1%
COc1ccccc1N1CCN(C(=O)COc2cccc3ccccc23)CC1	i	-1.1	11.4%	?	35.5µM*	-3.5%
COc1ccc2nc(CNC(=O)C3CCC(=O)N(CCc4ccccc4)C3)[nH]c2c1 (stereo not drawn)	i	-56.3*	-0.8%	-0.1%	-3.2%	-7.1%
CCCNC(=O)Cn1c(SCc2ccccc2C)nc2ccncc21	.	.	.	0.3%	.	.
Cc1ccc(CSc2nc3c(cc2C#N)CCC3)cc1	-84.7%*	0.4	2.2%	-1.0%	4.6%	-7.0%
O=C(Nc1cccc(-c2nc3ccccc3s2)c1)C1=COCCO1	i	-1.5	?	-1.2%	20µM*	-6.7%
COc1ccc(-c2csc3ncnc(N4CCN(S(=O)(=O)c5cccs5)CC4)c23)cc1	i	0.4	-23.5%	8.2%	12.6µM*	.
Cc1ccc(-n2[nH]c(C)c(/C=N/c3ccccn3)c2=O)cc1	i	1.2	0.8%	-39.3%	-33.7%	-12.8%
Cn1cc(C(=O)c2ccc(Cl)cc2Cl)cc1C=O	i	2.3	1.6%	19.7%	-23.5%	-18.0%
COc1ccc(-c2nc(C)c(CCNS(=O)(=O)c3cc(C)c(C)cc3C)s2)cc1	.	.	.	17.8%	?	81.5%
O=C(CSc1nccn1-c1ccc(Cl)cc1)Nc1ccc(Cl)c(Cl)c1	.	.	.	.	0.0%	-7.5%
COc1cc(-c2cc3nc(NCCOc4ccccc4)ccn3n2)cc(OC)c1OC	i	-1.1	.	-1.1%	31.6µM*	.
SMILES	Akt phos inh	CCT modulator	Mito fusion act	aSyn rescue	TDP-43 yeast inh	Apoferritin bind
CCOc1ccccc1C(=O)N(Cc1cc(OC)c(OC)c(OC)c1)c1ccccn1	.	.	.	.	-1.0%	-3.5%
CCN1C(=O)c2ccccc2Sc2ccc(NC(=O)Nc3cccc([N+](=O)[O-])c3C)cc21	.	.	.	.	1.3%	39.5%
Cc1cccc(OCC(=O)Nc2cc(-c3nc4cc(Cl)ccc4o3)ccc2C)c1	.	.	.	-2.6%	.	.
COc1cccc(C(=O)N2CCN(C(=O)c3cccs3)CC2)c1OC	-111.8%*	-2.7	-9.9%	0.8%	-11.6%	-10.0%
CCC(C(=O)Nc1ccc(C(C)C)cc1)n1nc(C)n2c(cc3cc(C)ccc32)c1=O (stereo not drawn)	.	.	.	.	19.1%	-11.6%
c1ccc(N2CCN(Cc3nnc(-c4ccc5c(c4)OCO5)o3)CC2)cc1	.	.	.	.	0.0%	0.4%
O=C(c1noc2c1CCCCC2)N1CCN(c2cccc(Cl)c2)CC1	.	.	.	.	8.91µM*	8.8%
COc1cc(-c2ccc(N=Nc3ccc4c(S(=O)(=O)O)cc(S(=O)(=O)O)c(N)c4c3O)c(OC)c2)ccc1N=Nc1ccc2c(S(=O)(=O)O)cc(S(=O)(=O)O)c(N)c2c1O	.	.	.	.	.	-8.2%[29.3 µM]
C#Cc1ccc(NC(=O)C2(C)CCN2C(=O)C/C=C/c2ccccc2)cc1 (stereo not drawn)	i	2.6	.	20.3%	25.1µM*	.
COc1cccc(Oc2cnc(N)nc2-c2ccc(OC)cc2O)c1	i	0.1	13.6%	2.3%	10µM*	-2.5%
O=S(=O)(CCSc1nc2ccccc2s1)c1nc2ccccc2s1	i	0.3	-7.9%	-54.2%	2.51µM*	?
CCN=c1scc(-c2ccco2)n1/N=C/c1ccc(O)cc1	i	-2.4	6.9%	1.7%	17.8µM*	-4.7%
Cc1ccc(S(=O)(=O)NC(=S)NC2CCCCC2)cc1	i	-2.9	6.8%	10.5%	15.8µM*	-7.4%
Cc1c(C=O)c2ccccn2c1C(=O)c1ccccc1	i	1.1	11.4%	17.8µM*	?	?
O=C(Cn1c(=O)c(CNc2ccccc2)cc2cc3c(cc21)OCCO3)Nc1ccccc1Cl	.	.	.	-1.6%	0.6%	24.7%
Cc1cc[n+](CC(=O)c2ccc3c(c2)OCCO3)cc1	i	-3.2	-7.3%	-3.5%	6.4%	-4.4%
S=C(NC1CC1)SCc1ccco1	i	-2.1	-3.4%	6.6%	28.2µM*	.
O=C1CCCCC1C(=O)c1cn(-c2ccc(Cl)c(Cl)c2)nn1 (stereo not drawn)	i	1.0	-0.4%	1.1%	8.4%	-4.5%
COc1ccc(C(=O)Cn2c(C)nc([N+](=O)[O-])c2Br)cc1	i	-0.5	-20.8%	-7.1%	?	4.2%
COc1ccc(C2=CC(=O)C[C@H](c3ccc(F)cc3)C2)c(OC)c1	i	1.0	?	5.7%	22.4µM*	.
N#Cc1nc(COc2cccc(Cl)c2)oc1N1CCCC1	i	-2.4	17.0%	7.5%	14.1µM*	36.8%
O=C(c1ccc(CS(=O)Cc2ccccc2Cl)o1)N1CCN(c2cccc(Cl)c2)CC1 (stereo not drawn)	i	1.2	35.5µM*	?	15.3%	2.5%
CN(C)c1ccc(C2C=Cc3ccccc32)c2ccccc12 (stereo not drawn)	.	.	.	-18.2%	.	.

Assay outcomes from PubChem.
